Assay outcomes deposited in PubChem BioAssay by several laboratories.
HSF1 activator: HSF-1 activators, primary screen, NIH3T3-HGL cells, MG132 stress, luminescence, single point; activation, % at 9 µM; NIH3T3-HGL HSF-1 luciferase reporter, 8 h; 100% = twice DMSO control signal; 1.7% of 300,000 active;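 active = mean replicate activation of at least 50% with a set share of replicates each reaching 50%; inconclusive = only one of those two conditions met; inactive = mean below 50% and too few replicates reaching it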;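 note: 0% = median of the neutral control wells and 100% = twice that signal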
HSF1 inh: HSF1 inhibitors in luciferase reporter cells, primary screen, cell-based, NIH3T3, luminescence; 0.77% of 300,000 active; NIH3T3-HGL HSE-luciferase, MG132-induced, luminescence 8 h; active compounds read low; AID 2098, 2009; activity change, negative = inhibition, % at 7.5 µM (by protocol);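 active = more than half of replicate wells show activity change below -50%, luminescence cut by over half; inconclusive = some wells, but at most half, below -50%; inactive = no replicate well below -50%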;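 note: luciferase reports HSF-1 transcriptional activity via heat shock element; 0% = median of DMSO wells and -100% = zero luminescence signal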
esBAF inh: Bmi1 luciferase reporter increase in mESCs, primary screen, esBAF inhibitor project, mouse ES cells, Bmi1 luciferase knock-in, single point | 24 h; 100% = twice the neutral-well signal | reporter increase, % at 12.5 µM | 2% of 350,000 active | AID 602393, 2012; in the data active = activation above about 40%; inconclusive = no clear call, values can overlap the other calls;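 note: 0% = median of the plate's neutral control wells and 100% = double that signal; a rise in the Bmi1 reporter signal indicates esBAF inhibition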
MITF TRPM1 HTS: activators of MITF-driven TRPM1 promoter reporter, primary screen, cell-based, SK-MEL-5, luciferase, single point | SK-MEL-5 TRPM1-promoter luciferase, 24 h; % of positive control, neutral wells = 0 | activation, % at 12.5 µM | 0.75% of 300,000 active | AID 588334, 2011;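 active = mean activation of at least 80% with every replicate also reaching 80%; inconclusive = mean reaches 80% but some replicate falls short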;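 note: 0% = neutral control wells and 100% = parthenolide positive control wells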
SMARCA2 act: SMARCA2 (BRM) function activators, primary screen, cell-based, luminescence, high throughput. MG213 cells, MMTV-luciferase reporter, dexamethasone, overnight. 1% of 370,000 active. AID 652017, 2013. activation, % at 9.1 µM; in the data active = activation above about 7.8%;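 note: 0% = vehicle wells and 100% = reference activator wells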
Wnt bcat act: Wnt/beta-catenin pathway activators, primary screen, cell-based, plate reader, single point | Wnt/beta-catenin reporter cell assay, activator | activation, % at 9.35 µM | 1.2% of 300,000 active | AID 743398, 2014; in the data active = activation above about 30%, passing the limit was not always enough; inconclusive = no clear call, values can overlap the other calls;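 note: 0% = neutral control wells and 100% = positive control wells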
* marks the source's active call; other numbers are inactive results; ? = inconclusive; . = not tested or not shown. Sampled rows, rich in hits. Any-hit rate of the full collection: about 4.3%.

SMILES	HSF1 activator	HSF1 inh	esBAF inh	MITF TRPM1 HTS	SMARCA2 act	Wnt bcat act
COC(=O)CCNC(=O)c1ccc2nc(Cc3ccc(OC)cc3)oc2c1	-61	-48	3	4	-4	6
Cc1cccn2cc(-c3ccccc3)nc12	69*	30	.	38	3	.
COc1ccc(/C=C/C(=O)c2ccccn2)cc1	34	28	.	38	3	75*
COc1ccc(Oc2nnc(C)c3ccccc23)cc1	28	12	50*	89*	0	42*
COC(=O)C[C@@H]1CC[C@H]2[C@H](COc3ccc(NC(=O)C4CCOCC4)cc3C(=O)N2C)O1	.	.	-2	.	.	.
CN(CCCC1CCCC1)C(=O)CCc1nnc(-c2ccccc2)o1	45	24	84*	79	4	10
NS(=O)(=O)c1ccc(NC2=CC(=O)C(=O)c3ccccc32)cc1	-65	-70*	6	.	-1	0
Cc1cc(Nc2ccccc2)n(C(=O)c2ccc(Cl)cc2)n1	15	26	53*	14	3	.
Cc1nc(C)c(-c2csc(Nc3cccc(O)c3)n2)s1	10	-11	.	42	3	85*
C[C@H](CO)N1C[C@H](C)[C@H](CN(C)S(=O)(=O)c2ccc(F)cc2)OCCCC[C@H](C)Oc2ccc(NC(=O)C3CCCCC3)cc2C1=O	.	.	6	.	.	.
O=C(NCc1ccccc1)[C@@H]1[C@@H](CO)[C@@H]2Cn3c(cccc3=O)[C@H]1N2C(=O)CC1CC1	.	.	7	.	.	.
C[C@H]1CN([C@@H](C)CO)C(=O)Cc2cc(NS(=O)(=O)c3ccccc3)ccc2O[C@@H]1CN(C)CC1CCCCC1	.	.	2	.	.	.
N#Cc1nc(COc2ccc(Cl)cc2)oc1N1CCCCCC1	.	.	6	14	2	1
O=C(C[C@@H]1CC[C@@H]2[C@H](COC[C@@H](O)CN2C(=O)c2ccccc2)O1)N1CCOCC1	.	.	-1	.	.	.
Cc1ccc(Nc2nc(-c3ccccc3)c(CC(=O)O)s2)cc1	63*	36	.	50	0	10
COc1cc(-c2nc(-c3cccc(C)c3)no2)cc(OC)c1OC	7	12	27	52	1	8
CCC(C)C(=O)Nc1nc2ccc(OC)cc2s1 (stereo not given)	50	12	.	.	-2	43*
Nc1ccc2c(c1)Cc1cc(N)c(Br)cc1-2	.	.	.	23	4	-5
O=C(C[C@H]1C[C@@H]2c3cc(NC(=O)C4CCOCC4)ccc3O[C@@H]2[C@H](CO)O1)NCCN1CCCCC1	.	.	-13	.	.	.
O=C(Nc1cccc([N+](=O)[O-])c1)NC1CCCCCCC1	.	.	78*	91*	-1	24
O=C(/C=C/c1ccccc1[N+](=O)[O-])NCc1ccc(Cl)cc1	27	7	.	0	2	-6
COc1nc(-c2ccccc2)ccc1-c1noc(COc2ccccc2)n1	-74	-68*	.	7	-1	-1
O=C(/C=C/c1ccc(S(=O)(=O)N2CCOCC2)cc1)NC(=S)Nc1ccc(N2CCOCC2)cc1	18	0	.	-5	-1	-1
COc1ccc(-c2cn(Cc3ccc(C(N)=O)cc3)c(-c3ccncc3)n2)cc1	.	.	76*	106*	3	47*
Cc1ccccc1-c1ccc2c(c1)O[C@H](CN(C)Cc1ccc(C(=O)O)cc1)[C@@H](C)CN([C@@H](C)CO)S2(=O)=O	.	.	0	.	.	.
SMILES	HSF1 activator	HSF1 inh	esBAF inh	MITF TRPM1 HTS	SMARCA2 act	Wnt bcat act
CC(C)NC(=O)N(C)C[C@@H]1Oc2cc(C#C[C@@H](C)O)ccc2S(=O)(=O)N([C@H](C)CO)C[C@H]1C	.	.	-6	.	.	.
O=c1cc(-c2ccc(O)cc2)oc2ccc(O)cc12	40	29	37	78	7.9*	56*
Nn1c(SCc2ccccc2)nnc1-c1ccccn1	11	13	43*	.	1	.
C[C@@H]1CN([C@H](C)CO)C(=O)c2cc(NC(=O)Nc3ccccc3)ccc2O[C@@H](C)CCCCO[C@H]1CN(C)Cc1ccccc1	.	.	3	.	.	.
O=C(CSc1ccccc1)Nc1cccc(NC(=O)c2ccco2)c1	-75	-68*	8	0	0	-2
O=S(=O)(CC(CN1CCCCC1)N1CCCCC1)c1ccc2ccccc2c1 (stereo not given)	90*	54	.	-74	-7	-2
COc1ccc(NC(=O)CCSc2ccc(F)cc2)cc1	55*	22	?	?	1	23
CC(C)NC(=O)N(C)C[C@H]1Oc2cc(Br)ccc2S(=O)(=O)N([C@@H](C)CO)C[C@@H]1C	.	.	2	.	.	.
O=C(CN1C(=O)NC2(CCCCC2)C1=O)Nc1ccc2c(c1)OCCCO2	.	.	?	130*	2	44*
C[C@H]1CN([C@@H](C)CO)C(=O)c2cccc(NS(=O)(=O)c3ccc(F)cc3)c2O[C@@H]1CN(C)Cc1ccc(Oc2ccccc2)cc1	.	.	3	.	.	.
Cc1cc(C)c(Nc2ncccc2C(=O)O)c(C)c1	12	5	.	8	2	3
CCOC(=O)Nc1ccc2c(c1)Cc1cc([N+](=O)[O-])ccc1-2	.	.	75*	77	1	-1
COC(=O)CSC1=NS(=O)(=O)c2ccccc21	-6	1	.	-54	.	.
COc1cc(C(=O)Oc2ccccc2/C=N/NC(=O)c2ccc(C)cc2)cc(OC)c1OC	66*	32	-16	-5	5	.
C[C@@H]1CN([C@H](C)CO)C(=O)c2cc(C#Cc3cccc(F)c3)cnc2O[C@@H]1CN(C)C(=O)C1CCOCC1	.	.	4	.	.	.
O=C(N[C@@H]1CC[C@@H](CCn2cc(-c3ccccn3)nn2)O[C@@H]1CO)c1ccncc1	.	.	1	.	.	.
CN1C(=O)CSc2ccc(NC(=O)N3CCc4ccccc43)cc21	6	0	94*	70	5	29
COc1ccc(CN(C)C[C@@H]2OCCCC[C@@H](C)Oc3ccc(NC(=O)CCC(F)(F)F)cc3C(=O)N([C@H](C)CO)C[C@@H]2C)cc1	.	.	0	.	.	.
O=C1c2ccccc2C2=Nc3ccccc3SC(c3cccc(F)c3)C12 (stereo not given)	-4	3	.	1	1	-10
CCN1C(=O)/C(=C\N2CCCCCC2)SC1=S	67*	48	.	76	1	.
CO[C@H]1CN(C)C(=O)c2cc(NC(=O)C3CCC3)ccc2OC[C@@H](C)N(Cc2ccccn2)C[C@H]1C	.	.	2	.	.	.
CNC(=S)NNC(=O)COc1ccccc1C	57*	15	1	-4	2	.
COc1ccccc1Nc1nc(Cl)nc(NC(C)(C)C)n1	18	3	.	-6	-5	0
COc1ccc2c(c1)C1=NN(/C(C)=C/C(C)=O)C(c3cccc(F)c3)C1CC2 (stereo not given)	?	33	0	-4	1	2
O=C(CCN1CCCCC1)NCC[C@H]1CC[C@H](NC(=O)Nc2ccc(Cl)cc2)[C@@H](CO)O1	.	.	3	.	.	.
CC(=O)N1[C@H](CN(C)C(=O)C2CCC2)[C@@H](c2ccccc2)[C@@H]1CO	.	.	-2	.	.	.
